Source: PubChem BioAssay (National Center for Advancing Translational Sciences (NCATS))
A selection: hits, their analogues and other compounds. The true share with any hit is near 7.5%.
Rab9 prom act = activators of Rab9 promoter | Huh7 Rab9 promoter-luciferase reporter, luminescence, 24 h | Potency, µM (highest dose often 9.22 µM), most hits filed as activators | 2.8% of 320,000 active; further: nearly all actives have a fitted effect of over 60% in size
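Stable Rab9-luc Huh7, 1500 cells/well, 2 h settle; cmpd in DMSO, 24 h, 37 °C/5% CO2; luciferase reagent 10 min RT; luminescence.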
ELG1 genotox = induces genotoxicity in HEK293T cells with luciferase-tagged ELG1; AID 504466; 1.3% of 330,000 active; Potency, µM (highest dose often 46 µM), usual class: activators; HEK293T ELG1-luciferase reporter, luminescence, 16 h; further: nearly all actives have a fitted effect of over 60% in size
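ELG1-luciferase HEK293T cells, 2,000/well; compound pinned in; 16 hr, 37 °C, 5% CO2; ONE-Glo, 30 min RT; luminescence on CCD imager.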
SMN2 splice enh = enhancers of SMN2 splice variant expression; HEK293 SMN2-luciferase splicing reporter, luminescence, 30-36 h; AID 1458; 2.8% of 210,000 active; Potency, µM (doses to about 46.1 µM), hits mostly activators; further: nearly all actives have a fitted effect of over 55% in size
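HEK293 cells carry an SMN2 […]–luciferase reporter in which exon 7 inclusion puts luciferase in frame. Cells were plated 10-12 h before compound addition, then incubated 30-36 h at 37C. ONE-Glo luminescence was read; sodium butyrate at 4.5 mM final served as control.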
Luc counter = Kinase-Glo luciferase inhibition (counter-screen); Q27757; Kinase-Glo luciferase, ATP luminescence, 8 min; Potency, µM (highest dose often 38.3 µM), usual class: inhibitors; 0.28% of 200,000 active; AID 1379; further: nearly all actives have a fitted effect of over 60% in size
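Compounds were added to a substrate mix at pH 7.2 (50 mM imidazole, 10 uM ATP, within the enzyme's linear range), followed by Kinase-Glo detection reagent; luminescence was measured after 8 minutes at ambient temperature.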
NPC1 promoter act = activates the NPC1 promoter; Huh7 NPC1 promoter luciferase reporter, 24 h; Potency, µM (series often up to 9.22 µM), hits mostly activators; 2.4% of 320,000 active; AID 485313; further: nearly all actives have a fitted effect of over 60% in size
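Luciferase expression driven by the NPC1 promoter was measured in stably transfected Huh7 cells after a 24 h compound incubation, using a luciferase reagent and a luminescence read.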
FLuc modulator = firefly luciferase modulation, counter-screen for miR-21 project. purified FLuc, Km substrates, luminescence inhibition. Potency, µM (top dose mostly 57.5 µM), hits mostly inhibitors. 6.9% of 360,000 active; further: nearly all actives have a fitted effect of over 55% in size
Target sequence (P08659 whole entry, looked up): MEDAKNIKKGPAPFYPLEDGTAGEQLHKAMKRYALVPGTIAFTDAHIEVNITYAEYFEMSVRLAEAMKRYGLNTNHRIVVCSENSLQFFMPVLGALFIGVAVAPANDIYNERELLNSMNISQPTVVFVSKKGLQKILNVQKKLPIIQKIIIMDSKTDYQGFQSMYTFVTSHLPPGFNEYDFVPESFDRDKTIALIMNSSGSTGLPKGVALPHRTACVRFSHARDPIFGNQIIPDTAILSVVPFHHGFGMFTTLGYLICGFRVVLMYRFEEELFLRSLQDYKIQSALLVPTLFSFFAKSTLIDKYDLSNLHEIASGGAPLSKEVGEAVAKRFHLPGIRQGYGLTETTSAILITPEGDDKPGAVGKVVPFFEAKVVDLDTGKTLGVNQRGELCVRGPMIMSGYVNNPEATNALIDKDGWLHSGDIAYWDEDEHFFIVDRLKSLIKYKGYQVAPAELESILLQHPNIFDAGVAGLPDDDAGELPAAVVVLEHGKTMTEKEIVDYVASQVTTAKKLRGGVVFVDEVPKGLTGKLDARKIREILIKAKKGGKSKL
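Purified P. pyralis luciferase (10nM final) with 10uM D-luciferin and 10uM ATP (Km levels) in 50mM Tris acetate pH 7.5, 10mM Mg acetate, 0.01% Tween-20, 0.05% BSA; qHTS 6-point titration, ~60 µM downward; luminescence read.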
Hits are given with their value; . = inactive; ? = inconclusive; / = no result shown; [ ] = dose if it differs, or a comment. The call rests on the fitted dose curve; in most records, active means well fitted curve in the direction sought with a large enough effect; inconclusive means small, poorly fitted or top-dose-only effect, or another doubt; inactive means no such curve, though single readings can be large; an effect the other way counts as inactive or inconclusive.

SMILES	Rab9 prom act	ELG1 genotox	SMN2 splice enh	Luc counter	NPC1 promoter act	FLuc modulator
CCCOc1ccc(C2CC(=O)Nc3c2c(C)nn3-c2nncc(-c3cccc(OC)c3)n2)cc1OC (stereo not drawn)	/	/	/	/	/	.
CCn1ccc(C(=O)Nc2ccccc2SC)n1	4.5µM	?	14µM	.	?	?
Cc1nc(-c2ccc(Cl)cc2)sc1C1(C)CC(c2cccc(Cl)c2)=NO1 (stereo not drawn)	.	.	/	/	.	24µM
NS(=O)(=O)c1ccc(N/N=C/c2cn(-c3ccccc3)nc2-c2cccs2)c([N+](=O)[O-])c1	.	.	.	.	.	.
COc1ccc(CCNC(=O)c2nn(C)cc2Cl)cc1	.	?	11.2µM	.	.	?
O=[N+]([O-])c1ccc(-c2nc3ccc([N+](=O)[O-])cc3[nH]2)cc1	?	.	/	.	1.6µM	2.7µM
CC(C)(C)c1ccc(S(=O)(=O)c2cn(CC(=O)Nc3ccccc3)c3ccccc3c2=O)cc1	/	/	.	/	/	.
CCCN(C(=O)C1CCN(S(=O)(=O)c2c(C)noc2/C=C/c2ccc(C)cc2)CC1)c1ccccc1F	/	/	/	/	/	.
Brc1ccc(OCCCOc2cccc3cccnc23)cc1	.	.	/	/	.	?
Cc1ccc(NC(=S)NNC(=O)c2nn(C)c(C)c2Cl)cc1	3.2µM	.	?	.	?	.
CC1=[N+](CC(=O)c2ccccc2)CCn2cccc21	3.5µM	?	/	.	?	.
CC(C)(C)c1nc2sc3c(c2c(=O)o1)CCCC3	.	.	.	.	.	.
CCOC(=O)C1CCN(C(=O)C2CCCN(S(=O)(=O)c3ccc(OCC)c(Cl)c3)C2)CC1 (stereo not drawn)	.	.	/	/	.	.
Cc1cc(C(=O)CSc2nnnn2-c2ccc(Cl)cc2)c(C)n1CC1CCCO1 (stereo not drawn)	.	.	.	.	.	.
COCCN(CCOC)c1nc(-c2ccc(C)cc2)nc2ccccc12	.	.	/	/	.	13.5µM
Cc1cc(C)cc(NC(=O)CN2CCC(C(=O)c3ccccc3)CC2)c1	.	.	/	/	.	.
O=c1cc(O)c2sc3nc(C(F)(F)F)c4c(c3c2[nH]1)CCCCC4	.	.	.	.	.	19µM
Cc1oc2ncn(C)c(=O)c2c1C(=O)Nc1ccc(F)cc1	/	/	.	/	/	.
CCc1ccc(-c2csc(-c3c[nH]c4ccccc34)n2)cc1	1.1µM	?	13µM	.	2.5µM	21µM
COc1cc(SC)ccc1C(=O)NCCOc1c(C)cc(C)cc1C	.	.	/	/	.	.
Cc1cnc(C(=O)Nc2ccc3c(c2)CCC3)cn1	0.5µM	?	11µM	.	?	2.4µM
Cc1ccc(S(=O)(=O)N(C)C)cc1NC(=O)COC(=O)Cc1ccsc1	.	.	/	/	.	.
C[C@H]1CN(S(=O)(=O)c2c(F)cccc2F)CCN1S(=O)(=O)c1ccc2c(c1)OCCO2	/	.	/	/	/	/
Oc1ccc(NCc2ccccc2OCc2ccc(Cl)cc2)cc1	/	/	22.4µM	/	/	21.3µM
COc1cccc(NC(=O)CSc2nnc(COc3ccc4c(c3)CCCC4)o2)c1	.	.	.	.	.	21.3µM
SMILES	Rab9 prom act	ELG1 genotox	SMN2 splice enh	Luc counter	NPC1 promoter act	FLuc modulator
CCOc1ccccc1C(C(=O)NC1CCCCC1)N(C(=O)c1csnn1)C1CC1 (stereo not drawn)	.	.	/	/	.	.
[O-]/[N+](=C\C=C\c1ccccc1)c1ccccc1	1.8µM	?	/	/	2.5µM	4.8µM
O=C(CN1CCCCC1)N/N=C/c1ccc(Cl)cc1	.	.	/	/	.	.
Cc1cccc(NC(=O)c2c(NC(=O)c3ccccc3)sc3c2CCC3)c1	/	/	.	/	/	?
O=C(COc1ccccc1Br)NC(=O)NC1CCCC1	2.8µM	?	/	/	.	12µM
CC(=O)N=c1sc2cc(C)ccc2n1C	.	12.6µM	.	.	.	?
CC(=O)c1c(C)oc2c1cc(O)c1ccccc12	.	.	/	/	.	.
COc1ccccc1NC(=O)COC(=O)C12CC3CC(CC(Br)(C3)C1)C2	/	.	/	/	/	/
Cc1ccc(O)c(NC(=O)c2ccc3c(c2)C(=O)N(CC(C)C)C3=O)c1	?	?	/	/	2.82µM	2.39µM
COc1cccc(CSc2nccn2C)c1	.	.	/	/	.	.
